From PubChem BioAssay come the findings set out here.

SMILES strings stand for the structures. For part of these data: Potency and affinity values are given separately. Calls of active or inactive are those of the source.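 The calls were made as follows, unless noted: active = primary screen hit whose calcium fluorescence ratio, in both repeats, exceeds the weak agonist control mean by 3 SD; inactive = the rest.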

The test system of assay [1] is TRPC4 beta (transient receptor potential cation channel C4), mouse. The assay can be described thus: TRPC4 cation channel opening, retest – cell-based, Fluo4 calcium, HEK293 TRPC4beta/mu-opioid, duplicates, 10 µM, confirmation (AID 2426;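 active = fluorescence ratio normalized to control raised more than 50% in primary screen plus both repeat runs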;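 as to activation: percent rise of integrated ratio over buffer wells lacking compound which define 0%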). As to conditions: Fluo4 calcium fluorescence, at 10 µM; active compounds read high.
In assay [2] the test system is transient receptor potential cation channel C4 beta (TRPC4), mouse. The assay is described as follows: TRPC4 cation channel opening, second retest – cell-based, second round, Fluo4, HEK293 TRPC4beta/mu-opioid, 1 µM, confirmation (AID 2461;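 active = primary screen active and over 50% activation in each of two duplicate runs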;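 as to activation: 0% = wells without test compound as baseline of integrated fluorescence ratio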). As to conditions: Fluo4 calcium fluorescence, at 1 µM; active compounds read high.
Assay [3] has as its system TRPC4 (transient receptor potential cation channel C4 beta), mouse. The assay is described as follows: potentiation of DAMGO EC20 TRPC4 response – cell-based, second round, Fluo-4, HEK293 TRPC4beta/mu-opioid, 1 µM, confirmation (AID 2554;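 active = primary screen hit whose fluorescence ratio, in both repeats, exceeds the weak agonist control mean by 3 SD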). As to conditions: DAMGO EC20, Fluo-4 calcium flux, at 1 µM; active compounds read high. (In general: Calcium flux is commonly read through the fluorescence of an indicator in the cells.)

Assay [4] concerns TRPC4 beta (transient receptor potential cation channel C4), mouse. The assay is described as follows: potentiation of DAMGO EC20 TRPC4 response – cell-based, Fluo-4, HEK293 TRPC4beta/mu-opioid, confirmation (AID 2555). As to conditions: DAMGO EC20, Fluo-4 calcium flux, at 10 µM; active compounds read high.
The target in assay [5] is Short transient receptor potential channel 4 (Mus musculus) (UniProt Q9QUQ5). The assay is described as follows: blockers of DAMGO-evoked TRPC4 calcium flux – cell-based, Fluo4, HEK293 TRPC4beta/mu-opioid, confirmation (AID 2636;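 active = calcium signal cut by more than 3 SD below the full-agonist control yet still positive, in both repeats and the earlier primary screen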). As to conditions: at 10 µM; active compounds read high.
Assay [6] has the same target. The assay can be described thus: blockers of DAMGO-evoked TRPC4 calcium flux – cell-based, second round, Fluo4, HEK293 TRPC4beta/mu-opioid, 1 µM, confirmation (AID 2637;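 active = calcium signal ratio cut to more than 3 SD under the fully stimulated control mean yet still positive, in both repeats and the primary screen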). As to conditions: at 1 µM; active compounds read high.
Assay [7] shares this target. The assay is described as follows: potentiation of DAMGO-evoked TRPC4 calcium signal – cell-based, HEK293 TRPC4/mu-opioid, Fluo-4 calcium, EC20 DAMGO, dose response (AID 434941;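 active = earlier screen potentiator hit that boosts the TRPC4 ion channel at some dose, with a dose response; inactive = no potentiation, no dose response, or not a prior hit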;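 also: calcium entry triggered by an EC20 dose of DAMGO at the co-expressed mu-opioid receptor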).
For assay [8] the target is unchanged. The assay can be described thus: block of DAMGO-driven TRPC4 calcium entry – cell-based, HEK293 TRPC4/mu-opioid, Fluo-4 calcium, dose response (AID 434942;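 active = primary screen inhibitor hit that blocks the TRPC4 channel at some tested dose, yielding a dose curve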).
Assay [9] deals with Short transient receptor potential channel 6 (Mus musculus) (UniProt Q61143). The assay is described as follows: TRPC6 blockade by TRPC4 inhibitor hits – cell-based, HEK293, membrane potential dye, duplicate, selectivity assay for TRPC4 inhibitor project, confirmation (AID 434948;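 active = active in primary screen and both duplicates, each dropping signal beyond three positive-control SD with fluorescence still positive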). As to conditions: HEK293 TRPC6, membrane potential dye fluorescence, at 10 µM, stimulated with maximal-effect acetylcholine; active compounds read high.

For assay [10] the target is unchanged. The assay is described as follows: TRPC6 opening by TRPC4 activator hits – cell-based, HEK293, membrane potential dye, duplicate, selectivity assay for TRPC4 activator project, confirmation (AID 434950;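 active = membrane potential signal rise above negative control mean plus 3 SD in both duplicates, also active in the earlier TRPC4 screen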;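 as to activation: 0% = buffer only wells and 100% = acetylcholine maximal-effect wells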). As to conditions: HEK293 TRPC6, membrane potential fluorescence, at 10 µM; activation: active compounds read high; outcome: activation.
The target is the same in assay [11]. The assay is described as follows: positive modulators of mouse TRPC6 channel – HEK293 cells, membrane potential dye, duplicate, selectivity assay for TRPC4 potentiator project, confirmation (AID 434952;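 active = compound raising the membrane signal above positive-control mean plus 3 SD in both repeats, and a primary screen hit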). As to conditions: HEK293 TRPC6, membrane potential dye fluorescence, at 10 µM, maximal acetylcholine added after compound; active compounds read high.
The target in assay [12] is Short transient receptor potential channel 4 (Mus musculus) (UniProt Q9QUQ5). The assay can be described thus: calcium flux activators in TRPC4/5HT1a cells, counter-screen for TRPC4 activator project, cell-based, second counter screen, HEK293 TRPC4/5HT1a, Fluo-4 (AID 434977;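 active = calcium signal rise above buffer-control mean plus 5 SD in both duplicates, and also a hit in the primary screen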;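 as to activation: plate controls were assay buffer for no effect and maximal serotonin response for full effect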). As to conditions: Fluo-4 calcium flux, at 10 µM; active compounds read high.
The nature of assay [13]: serotonin-gated TRPC4 signal block – cell-based, second counter screen, HEK293 TRPC4/5HT1a, Fluo-4, counter-screen for TRPC4 inhibitor project, confirmation (AID 434978;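 active = primary screen active whose calcium signal fell more than 3 SD beyond the full-serotonin control mean in both duplicate plates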;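 also: serotonin given first at submaximal then at maximal dose after compound preincubation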). As to conditions: Fluo-4 calcium flux, at 10 µM, serotonin added to trigger calcium flux; active compounds read high. (The purpose of a counterscreen is to sort out artefacts and off-target activity.)
Assay [14] has as its system TRPC4 (mouse), co-expressed with 5HT1a in HEK293. The assay can be described thus: enhancement of serotonin-evoked TRPC4 response – cell-based, second counter screen, HEK293 TRPC4/5HT1a, Fluo-4, counter-screen for TRPC4 potentiator project, confirmation (AID 434979;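 active = signal rise over 3 SD above mean of control wells given weak agonist, in both repeats and first screen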). As to conditions: Fluo-4 calcium flux, at 10 µM, serotonin added at its EC20 dose; active compounds read high.

The nature of assay [15]: nonspecific calcium rise without TRPC4 – cell-based, HEK293 mu-opioid receptor line, counter-screen for TRPC4 activator project, confirmation (AID 449723;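 active = hit in primary screen, with calcium signal over 5 SD above buffer well mean in both duplicates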;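 also: counter screen cells carry the mu-opioid receptor alone and lack TRPC4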). As to conditions: HEK293 mu-opioid cells, Fluo-4 calcium fluorescence, at 10 µM; active compounds read high.
The nature of assay [16]: nonspecific potentiation of DAMGO calcium response – cell-based, HEK293 mu-opioid receptor line, counter-screen for TRPC4 allosteric potentiator project, confirmation (AID 449724;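 active = calcium signal rise more than 3 SD above the low-dose agonist control mean, in both duplicate plates and the primary screen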;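 also: HEK293 cells carrying mu-opioid receptor only with no TRPC4 channel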). As to conditions: HEK293 mu-opioid receptor cells, Fluo-4 calcium flux, at 10 µM, compound added before EC20 DAMGO stimulus; active compounds read high.
Assay [17] can be described thus: nonspecific flux increase, KCNQ1-free cells – parental CHO cells, counter-screen for KCNQ1 potentiator project (AID 493006;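 active = duplicate-averaged activation above buffer control mean plus 5 SD of those controls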;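 also: fluorescence ratio of max minus min over baseline after K+ and Tl+ depolarization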). As to conditions: parental CHO-K1 cells, FluxOR thallium flux, at 10 µM; active compounds read high.
Assay [18] deals with Potassium voltage-gated channel subfamily KQT member 1 (Homo sapiens) (UniProt P51787). The assay can be described thus: enhancement of KCNQ1 channel thallium flux – FluxOR thallium flux, CHO cells, duplicates, confirmation (AID 493007;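 active = potentiation averaged over duplicate wells exceeding buffer-only control mean by more than 3 SD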;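 also: 0% = buffer-only wells and 100% = R-L3 activator control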). As to conditions: KCNQ1 cell line, FluxOR thallium flux fluorescence, at 10 µM; active compounds read high, % of reference activator effect, buffer zero.

For assay [19], the target named is Potassium voltage-gated channel subfamily KQT member 2 (Rattus norvegicus) (UniProt O88943). The assay can be described thus: KCNQ2 thallium flux enhancement – KCNQ2-CHO-K1 cells, selectivity assay for KCNQ1 potentiator project (AID 493009;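 active = mean duplicate potentiation above the buffer control mean plus 5 SD of buffer wells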;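 also: assay conditions were tuned for KCNQ1 rather than KCNQ2 modulators; signal is max minus min fluorescence divided by baseline after thallium stimulus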). As to conditions: FluxOR thallium flux fluorescence, at 10 µM; active compounds read high, scaled: buffer 0, activator control 100.

Assay [20] addresses Potassium voltage-gated channel subfamily KQT member 1 (Homo sapiens) (UniProt P51787). The assay can be described thus: KCNQ1 activators by electrophysiology – IonWorks patch clamp, KCNQ1-CHO cells, orthogonal assay for KCNQ1 potentiator project, confirmation (AID 493184;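 active = current rise at least 3 SD above the untreated control mean in each of two repeat wells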). As to conditions: automated patch clamp current, at 10 µM; active compounds read high. Background: The patch-clamp technique gives a direct electrical read-out from membranes.

Chain of Short transient receptor potential channel 6 (Mus musculus) (Q61143 whole entry, looked up): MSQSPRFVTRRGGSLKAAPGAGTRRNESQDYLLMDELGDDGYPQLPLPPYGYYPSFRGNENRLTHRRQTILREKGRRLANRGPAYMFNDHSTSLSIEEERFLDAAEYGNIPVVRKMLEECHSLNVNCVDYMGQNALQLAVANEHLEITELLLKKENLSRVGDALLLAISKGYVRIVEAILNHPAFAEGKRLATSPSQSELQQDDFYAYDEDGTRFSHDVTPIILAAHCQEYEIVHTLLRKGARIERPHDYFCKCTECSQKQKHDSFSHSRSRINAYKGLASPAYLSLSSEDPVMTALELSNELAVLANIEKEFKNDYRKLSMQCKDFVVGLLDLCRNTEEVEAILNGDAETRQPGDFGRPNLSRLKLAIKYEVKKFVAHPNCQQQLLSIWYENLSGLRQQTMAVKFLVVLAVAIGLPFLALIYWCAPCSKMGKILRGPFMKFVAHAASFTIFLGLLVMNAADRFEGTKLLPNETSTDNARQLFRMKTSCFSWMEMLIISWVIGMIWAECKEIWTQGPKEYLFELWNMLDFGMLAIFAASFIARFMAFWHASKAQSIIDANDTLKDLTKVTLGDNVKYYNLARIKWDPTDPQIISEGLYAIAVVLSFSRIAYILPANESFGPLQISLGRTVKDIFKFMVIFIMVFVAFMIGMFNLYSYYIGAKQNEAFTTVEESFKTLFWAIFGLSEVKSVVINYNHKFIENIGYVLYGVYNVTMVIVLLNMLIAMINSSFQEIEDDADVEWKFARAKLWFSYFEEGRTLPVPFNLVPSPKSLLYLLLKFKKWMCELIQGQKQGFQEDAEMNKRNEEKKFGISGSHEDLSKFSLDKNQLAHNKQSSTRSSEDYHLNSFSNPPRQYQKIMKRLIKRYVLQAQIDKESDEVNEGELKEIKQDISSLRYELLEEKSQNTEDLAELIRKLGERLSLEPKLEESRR
Chain of Short transient receptor potential channel 4 (Mus musculus) (Q9QUQ5 whole entry, looked up): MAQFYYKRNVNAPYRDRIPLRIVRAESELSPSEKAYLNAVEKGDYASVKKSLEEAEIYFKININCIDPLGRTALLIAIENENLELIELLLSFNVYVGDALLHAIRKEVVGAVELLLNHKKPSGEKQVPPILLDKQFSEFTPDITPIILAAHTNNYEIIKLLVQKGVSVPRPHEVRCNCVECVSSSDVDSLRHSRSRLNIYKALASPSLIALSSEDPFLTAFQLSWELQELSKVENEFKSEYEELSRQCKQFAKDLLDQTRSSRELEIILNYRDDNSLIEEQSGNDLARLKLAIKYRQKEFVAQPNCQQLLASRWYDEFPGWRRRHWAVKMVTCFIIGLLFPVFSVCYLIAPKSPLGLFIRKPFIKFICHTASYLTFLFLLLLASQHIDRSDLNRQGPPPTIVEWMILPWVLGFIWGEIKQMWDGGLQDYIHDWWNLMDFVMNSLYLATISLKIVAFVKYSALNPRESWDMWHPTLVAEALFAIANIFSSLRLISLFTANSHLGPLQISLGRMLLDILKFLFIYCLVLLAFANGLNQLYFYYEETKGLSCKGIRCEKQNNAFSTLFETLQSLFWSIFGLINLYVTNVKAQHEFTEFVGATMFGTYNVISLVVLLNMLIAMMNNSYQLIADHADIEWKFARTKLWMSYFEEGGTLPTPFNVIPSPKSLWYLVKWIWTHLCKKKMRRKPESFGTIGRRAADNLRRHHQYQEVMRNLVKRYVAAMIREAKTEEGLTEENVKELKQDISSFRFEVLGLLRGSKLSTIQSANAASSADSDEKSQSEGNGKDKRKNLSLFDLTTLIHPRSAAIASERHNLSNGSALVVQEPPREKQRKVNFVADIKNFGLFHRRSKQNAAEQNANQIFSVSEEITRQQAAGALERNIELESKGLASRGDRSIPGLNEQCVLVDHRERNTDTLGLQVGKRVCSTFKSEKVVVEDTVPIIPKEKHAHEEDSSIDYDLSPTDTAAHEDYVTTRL
Chain of Potassium voltage-gated channel subfamily KQT member 1 (Homo sapiens) (P51787 whole entry, looked up): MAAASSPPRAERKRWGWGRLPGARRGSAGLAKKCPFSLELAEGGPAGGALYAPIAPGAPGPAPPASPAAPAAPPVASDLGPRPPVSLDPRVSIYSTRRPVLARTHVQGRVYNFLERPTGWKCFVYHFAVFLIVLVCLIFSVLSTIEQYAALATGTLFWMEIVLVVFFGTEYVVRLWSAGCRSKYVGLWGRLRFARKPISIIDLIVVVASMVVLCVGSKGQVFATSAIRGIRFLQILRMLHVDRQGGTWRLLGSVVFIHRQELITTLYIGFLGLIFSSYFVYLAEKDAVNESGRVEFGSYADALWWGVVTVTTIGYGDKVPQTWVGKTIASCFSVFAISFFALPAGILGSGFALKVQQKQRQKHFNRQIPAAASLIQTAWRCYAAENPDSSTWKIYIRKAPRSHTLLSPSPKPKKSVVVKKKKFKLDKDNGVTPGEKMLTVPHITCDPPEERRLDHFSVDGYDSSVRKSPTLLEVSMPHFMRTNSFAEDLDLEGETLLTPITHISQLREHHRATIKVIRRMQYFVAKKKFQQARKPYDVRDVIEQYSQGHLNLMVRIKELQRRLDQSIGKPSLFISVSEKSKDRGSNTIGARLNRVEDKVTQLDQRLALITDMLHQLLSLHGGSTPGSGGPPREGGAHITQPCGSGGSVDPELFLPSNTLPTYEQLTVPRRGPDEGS
Chain of Potassium voltage-gated channel subfamily KQT member 2 (Rattus norvegicus) (O88943 whole entry, looked up): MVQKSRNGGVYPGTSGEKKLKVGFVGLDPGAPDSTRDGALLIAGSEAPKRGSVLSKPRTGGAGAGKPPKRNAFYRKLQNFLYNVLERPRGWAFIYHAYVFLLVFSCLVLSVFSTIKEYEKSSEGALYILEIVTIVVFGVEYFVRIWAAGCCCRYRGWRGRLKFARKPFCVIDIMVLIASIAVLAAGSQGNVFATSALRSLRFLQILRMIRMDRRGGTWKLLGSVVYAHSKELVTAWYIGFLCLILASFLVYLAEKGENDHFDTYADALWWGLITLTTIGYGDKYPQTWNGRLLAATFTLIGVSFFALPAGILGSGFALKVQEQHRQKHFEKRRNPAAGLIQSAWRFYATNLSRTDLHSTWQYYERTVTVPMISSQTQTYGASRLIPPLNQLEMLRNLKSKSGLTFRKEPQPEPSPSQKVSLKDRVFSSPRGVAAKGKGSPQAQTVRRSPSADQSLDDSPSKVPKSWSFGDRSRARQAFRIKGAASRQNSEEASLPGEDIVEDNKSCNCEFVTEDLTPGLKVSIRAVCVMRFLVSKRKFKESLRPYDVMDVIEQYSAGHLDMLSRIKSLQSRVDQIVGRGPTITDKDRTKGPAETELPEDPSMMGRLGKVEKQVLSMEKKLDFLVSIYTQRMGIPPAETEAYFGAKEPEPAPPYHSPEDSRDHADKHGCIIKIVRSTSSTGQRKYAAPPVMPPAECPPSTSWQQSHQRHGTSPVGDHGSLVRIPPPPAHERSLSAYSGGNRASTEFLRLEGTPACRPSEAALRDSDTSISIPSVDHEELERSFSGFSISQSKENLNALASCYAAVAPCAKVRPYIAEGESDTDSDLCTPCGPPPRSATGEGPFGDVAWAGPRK

For the compound `Cc1sc2ncnc(NC3CCN(Cc4ccccc4)CC3)c2c1C`, the activation in assay [1] was 240% (active); in [2], 199% (active); in [12], 145% (active). For the same compound, the result in assay [3], in assay [4], in assay [5], in [6], in [7] and in [8] was inactive. In addition, the outcome in [9], in assay [10], in [11], in assay [13], in [14] and in assay [15] was inactive. In addition, the outcome in assay [16] was inactive.

As to `Cc1cc(Cl)cc(C)c1OCCCCn1ccnc1`, the activation in assay [1] was 98% (active); in assay [10], 42.5% (active); in [12], 36.8% (active). In addition, the result in [2], in assay [3], in [4], in assay [5], in assay [6] and in assay [7] was inactive. Further, the result in [8], in [9], in assay [11], in [13], in assay [14] and in [15] was inactive. Besides, in [16], the outcome was inactive.

`COc1ccc(/C=C/CN2CCCC(C(=O)c3ccc(OC)c(F)c3)C2)cc1` (stereo not given): the outcome in assay [1], in assay [2], in [3], in assay [4], in [5] and in assay [6] was inactive. The result in assay [7], in assay [8], in assay [9], in assay [11], in assay [12] and in assay [13] was inactive. In addition, the outcome in assay [14], in assay [15] and in assay [16] was inactive. Also, in assay [10], the activation is 33% (active).

Consider `CCCOc1ccc(C(=O)NNC(=S)NC(=O)c2ccccc2)cc1`, for which the activation is 152% (active) in assay [1], 122% (active) in assay [12], 39.5% (active) in [15] and 180% (active) in assay [17]. Besides, the result in assay [2], in assay [3], in assay [4], in [5], in assay [6] and in [7] was inactive. Also, the outcome in assay [8], in assay [9], in assay [10], in assay [11], in [13] and in assay [14] was inactive. Further, the result in assay [16] and in assay [20] was inactive. Moreover, the potentiation in [18] is 168% (active); in assay [19], 318% (active).

Turning to `COC(=O)c1ccc(N2CCN(C)CC2)c(NC(=O)COc2ccccc2)c1`, the values for the activation in assay [1] and in assay [12] were 86% (active) and 12.3% (active), respectively. The result in [2], in assay [3], in [4], in assay [5], in assay [6] and in assay [7] was inactive. In addition, the result in assay [8], in [9], in assay [10], in assay [11], in [13] and in assay [14] was inactive. For the same compound, the result in assay [15] and in assay [16] was inactive.

Take `Cc1cccc(C(=O)NNC(=S)NC(=O)c2cccs2)c1`: the activation in assay [1] is 158% (active); in assay [12] it was 124% (active); in assay [15], 36.4% (active); in [17], 142% (active). Also, the result in assay [2], in assay [3], in assay [4], in assay [5], in assay [6] and in assay [7] was inactive. The outcome in assay [8], in [9], in [10], in assay [11], in assay [13] and in assay [14] was inactive. Moreover, the result in assay [16] and in assay [20] was inactive. The potentiation in [18] was 91% (active); in [19], 226% (active).

Regarding `CCn1cc(CN2CCCC(C(=O)Nc3ccc(-c4nc5ccccc5[nH]4)cc3)C2)c(C)n1` (stereo not given), the activation was 169% (active) in assay [1], 116% (active) in assay [2], 52% (active) in assay [10] and 35.7% (active) in assay [12]. Besides, the outcome in [3], in assay [4], in [5], in assay [6], in assay [7] and in [8] was inactive. Further, the call in assay [9], in [11], in assay [13], in [14], in assay [15] and in assay [16] was inactive.
